Results published in ChEMBL document CHEMBL3988442, “University of Dundee, Small-Polar-MMV Screening Library” (2021).
About 13,000 (27%) of roughly 48,000 compounds showed an effect of 50% or more. This is one part of the list.

Test system: Wolbachia pipientis
Experiment: Anti-Wolbachia Cell-Based Screen
Assay type: functional
Set-up: scale not given: in the data most compounds retested in dose-response had high values
Conditions: 5 µM

Compound | Percent Effect
O=S(=O)(C1CC1)N1CCn2c(Cn3cncn3)cnc2C1 | 13.19%
CCOc1ccccc1OCCN(C)Cc1nccn1C | 8.395%
NC(=O)NC(=O)CCN(Cc1ccccc1)CC1CCOCC1 | -17.87%
CCc1ccc(S(=O)(=O)Nc2cc(C(=O)O)c(F)cc2F)s1 | -4.689%
CC(C)C(=O)Nc1cc(C(C)(C)C)nn1-c1ccccn1 | 3.907%
Cc1ccc(C(=O)N2CCN(Cc3ccsc3)CC2)n1C | -3.003%
CN(Cc1cccnc1)C1COC2(CCN(Cc3nccs3)CC2)C1.O=C(O)C(F)(F)F.O=C(O)C(F)(F)F.O=C(O)C(F)(F)F (stereo unspecified) | 111.1%
Cc1nc(-c2ccc(Cl)s2)sc1C(=O)N(C)CC(N)=O | 2.802%
O=C(c1ccc(-c2cc[nH]n2)cc1)N1CC[C@H](CO)[C@H](O)C1 | 0.4%
COc1ccc(CCC(=O)NCCN2CCC(c3cccs3)CC2)cc1 | 160.9%
Cc1cc(NC(=O)N(C)C2CCCN(c3ccccc3)C2=O)n(C)n1 (stereo unspecified) | 12.64%
N#Cc1ccc(OCCCN2CCc3cncnc3C2)cc1 | -6.561%
Cc1ccc(N2CCCC3(CCN(C(=O)c4sccc4C)C3)C2)nn1 (stereo unspecified) | -21.87%
Cc1cccc(CCC(=O)N2CCOCC2c2c(C)n[nH]c2C)c1 (stereo unspecified) | 9.952%
O=C(CCSc1ccc(F)cc1)NS(=O)(=O)c1ccc2c(c1)OCCO2 | 5.18%
C[C@]1(O)CN(CC(=O)N2CCCC2)CC[C@@H]1Oc1cccc(F)c1 | 121.7%
Cc1cc(C)n(CC(C)NC2CCN(Cc3cccc(O)c3)CC2)n1 (stereo unspecified) | -0.5082%
CCNC(=O)NC[C@H]1COCc2nc3cc(OC)ccc3n21 | 0.3029%
Cc1cccc(CN2CCC3(CC2)CN(c2cccnc2)C(=O)CO3)n1.O=C(O)C(F)(F)F.O=C(O)C(F)(F)F | 90.31%
Cc1nc(N2CCOCC2)nc2c1CCN(C(=O)N1CCCC1)CC2 | 118.6%
Cc1ccc(-n2nnc(CC(=O)N3CCOCC3)c2C)cc1 | -5.261%
CCc1[nH]c2c(CNc3cncc(C(=O)N(C)C)n3)cc(F)cc2c1C | -5.745%
COc1ccc(CN(C(=O)CCC(C)C)c2cnn(C)c2)c(OC)c1 | -10.12%
CC(C)N(Cc1cnn(C)c1)C(=O)c1ccnc(N(C)C)c1 | 14.77%
Cc1nnc(NC(=O)NCc2ccc(N3CCN(C)CC3)nc2)s1 | 5.046%
Cc1cc(C2CCCN2C(=O)c2cc3c(s2)CCC3)on1 (stereo unspecified) | 4.731%

Compound | Percent Effect
COCC1CN(Cc2ccc(C)o2)Cc2nnn(C)c21.O=C(O)C(F)(F)F (stereo unspecified) | 3.893%
Cn1cc(N2CCC(NC(=O)c3ccccc3Cl)C2=O)cn1 (stereo unspecified) | -3.21%
Cc1ccc(C(=O)N(Cc2ccc(F)cc2F)C2CC2)c(=O)[nH]1 | -11.26%
Cc1nc(CN2C(=O)CCC23CCN(Cc2cccn2C)CC3)cs1.O=C(O)C(F)(F)F.O=C(O)C(F)(F)F | 110.4%
O=C(c1ccco1)N1CC[C@H]2[C@H]1CCN2S(=O)(=O)C1CC1 | -8.248%
CC(C)N1CCO[C@@H]2CN(S(=O)(=O)c3cccs3)CC[C@@H]2C1.O=C(O)C(F)(F)F | 96.63%
Cc1cnc(N2CCC3(CC2)CC3CNC(=O)C2CCC2)nc1.O=C(O)C(F)(F)F (stereo unspecified) | -2.894%
Cc1c(F)cc(C(=O)O)cc1S(=O)(=O)Nc1cccc(C(F)F)c1 | -21.42%
O=C1CN(Cc2ccc3ccccc3n2)CCN1C1CCCC1 | 128.2%
CCn1c(C2CCCN(Cc3cc(F)ccc3OC)C2)nn(C)c1=O (stereo unspecified) | -8.154%
Cc1nccn1CCC1CCCCN1C(=O)c1ccc2nonc2c1 (stereo unspecified) | 1.487%
c1ccc(-c2nnc(CN3CCCC3Cn3cncn3)o2)cc1 (stereo unspecified) | 126.9%
COc1ccc(N2CCC(N(C)C(=O)Nc3ccncc3)CC2)cc1 | 86.34%
COc1ccc(F)cc1C(C)NC(=O)Nc1nnc(C)s1 (stereo unspecified) | -6.536%
O=C(O)C(F)(F)F.O=C([C@@H]1CC[C@@H]2[C@@H](CCN2Cc2cccs2)O1)N1CCCCO1 | -2.602%
CC(C)(C)c1nnc(CN2CCCC2c2noc(C3CC3)n2)o1 (stereo unspecified) | 9.354%
N[C@H]1CN(S(=O)(=O)N2CCCCCC2)C[C@@H]1c1ccccc1 | 3.796%
O=C1CN(Cc2cn(CC3CCCN(C4CCSCC4)C3)nn2)CCN1 (stereo unspecified) | -21.26%
CCCNC(=O)C(C)Oc1ccc(F)cc1 (stereo unspecified) | -16.03%
O=C(NCC1(O)CCc2ccccc21)Nc1ccc2c(c1)OCO2 (stereo unspecified) | -4.749%
CN(Cc1ccc(C(N)=O)cc1)c1ccc(C(F)(F)F)cn1 | 16.53%
CCS(=O)(=O)N1CCC2(CN(c3cccc(F)c3)C(=O)CN2C)C1.O=C(O)C(F)(F)F (stereo unspecified) | 7.629%
COc1cc(CNC(=O)NCCCF)cc(Br)c1OC | -2.867%
O=C(C1CCC1)N1CC[C@H](O)[C@@H]1Cc1cccnc1.O=C(O)C(F)(F)F | 95.67%
CCn1ccc2ccnc(CC3CN(C(=O)c4ccc(F)cc4)C3)c21 | 128.6%
